Screening results: PubChem, several laboratories
UGM FP inh: M. tuberculosis UGM enzyme inhibitors, primary screen, biochemical, fluorescence polarization, single point; purified UGM, fluorescence polarization probe displacement; inhibition, % at 10 µM; hit rate 0.06% among 320,000; in the data active = inhibition above about 10%, passing the limit was not always enough
BH1578 lux ind: inducers of Vibrio cholerae quorum light production without autoinducers, primary screen, BH1578 luxS cqsA deficient, single point; V. cholerae BH1578 lux reporter, luminescence, 6 h; activation, % at 18.7 µM; hit rate 0.16% among 350,000; in the data active = activation mostly above about 9.7%, no sharp cut-off
Rv3671c inh: Rv3671c serine protease inhibitors, primary screen, biochemical, fluorescence polarization, M. tuberculosis H37Rv. P9WHR9. inhibition, % at 5.96 µM. hit rate 0.048% among 320,000. AID 2606, 2010; in the data active = inhibition above about 38%;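 also: extracellular domain of Rv3671c used as enzyme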
Target sequence (P9WHR9 whole entry, looked up, the tested form may be a part): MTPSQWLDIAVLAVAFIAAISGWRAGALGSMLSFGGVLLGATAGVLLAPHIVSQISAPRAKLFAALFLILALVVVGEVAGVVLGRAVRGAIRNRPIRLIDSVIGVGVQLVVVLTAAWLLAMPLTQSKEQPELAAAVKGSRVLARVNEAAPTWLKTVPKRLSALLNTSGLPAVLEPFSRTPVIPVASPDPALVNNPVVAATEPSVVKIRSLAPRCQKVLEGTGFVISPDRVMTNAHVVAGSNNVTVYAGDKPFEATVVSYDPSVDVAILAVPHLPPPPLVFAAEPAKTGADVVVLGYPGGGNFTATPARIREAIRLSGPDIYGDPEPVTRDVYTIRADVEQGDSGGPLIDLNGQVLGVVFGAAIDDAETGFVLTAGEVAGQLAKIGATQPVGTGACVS
RecA intein inh: Mtb RecA intein splicing inhibitors, primary screen, biochemical, fluorescence, HTS | Protein RecA (Mycobacterium tuberculosis (strain ATCC 25618 / H37Rv)), P9WHJ3 | cell-free RecA intein splicing | inhibition, % (concentration not given with the values) | hit rate 0.75% among 290,000 | AID 2221, 2009; in the data active = inhibition above about 30%
Mtb FBA inh: Mtb FBA enzyme inhibitors, primary screen, biochemical, fluorescence, strain H37Rv; hit rate 2.3% among 360,000; AID 588726, 2011; purified M. tuberculosis FBA, fluorescence read-out; Fructose-bisphosphate aldolase (Mycobacterium tuberculosis (strain ATCC 25618 / H37Rv)), …; inhibition, % at 1 µM
GDH-TPI counter-1: GDH-TPI coupling enzyme inhibitors, primary screen, artefact control for M. tuberculosis FBA inhibitor project, biochemical, absorbance, full deck | GDH-TPI coupled enzyme counterscreen, NADH absorbance | inhibition, % at 4.8 µM | hit rate 1.2% among 360,000 | AID 588335, 2011; in the data active = inhibition above about 30%
Mtb FBA confirm: M. tuberculosis aldolase blockers, biochemical, fluorescence, strain H37Rv, confirmation | shares compounds with Mtb FBA inh | purified M. tuberculosis FBA, fluorescence read-out | inhibition, % at 1 µM | hit rate 78% among 5,600 | AID 651616, 2012
GDH-TPI counter-2: GDH-TPI coupling enzyme inhibitors, artefact control for M. tuberculosis FBA inhibitor project, biochemical, fluorescence, high throughput | shares compounds with Mtb FBA inh | GDH-TPI coupled enzyme counterscreen | inhibition, % at 1 µM | hit rate 81% among 5,600; in the data active = inhibition above about 10%
A number is an active result; 0 = inactive; - = no result given; + = active, no number. An excerpt weighted towards active compounds, which were near 4.1% of everything screened. Rule as the data show it, unless noted: active = inhibition above about 27%; inactive = the rest.

SMILES	UGM FP inh	BH1578 lux ind	Rv3671c inh	RecA intein inh	Mtb FBA inh	GDH-TPI counter-1	Mtb FBA confirm	GDH-TPI counter-2
COc1ccc(-c2cc3ccccc3n2CC(O)CN2CCOCC2)cc1 (stereo unspecified)	0	0	0	0	0	0	-	-
O=c1c2ccccc2nc2n1CCCN2	0	0	0	0	70	0	+	+
COc1ccc(OC)c(/C=N/NC(=O)c2[nH]ncc2Br)c1	0	0	0	-	39	0	+	+
COc1ccc(NC(=O)C2(C)Cc3c(-c4ccc(N(C)C)cc4)ccnc3O2)cc1 (stereo unspecified)	-	0	-	-	33	0	104	91
Cc1cc(C)c2c(N)c(C(=O)Nc3ncc(C)s3)sc2n1	0	0	0	-	42.7	0	120.8	119.3
Cc1ccc(CNC(=S)Nc2ccc3c(c2)c(=O)n(C)n3Cc2cccc(C(F)(F)F)c2)cc1	-	0	-	-	36.2	0	140.7	100.7
COc1ccccc1C1CN(c2ccc(F)cc2F)N=C1c1cccs1 (stereo unspecified)	0	0	0	0	83	0	177	132
Oc1c(Br)cc(C=Nc2ccc3nc(-c4ccccc4)[nH]c3c2)c(O)c1Br	0	-	0	0	-	-	-	-
NC(=O)C1CCN(C(=O)CCSCc2ccccc2)CC1	0	0	0	0	0	0	-	-
CCOc1ccc(-c2cc(C(=O)NCCCN3CCN(CC)CC3)c3ccccc3n2)cc1	0	0	0	0	46	0	61	48
CCCCC(=O)NC(=S)Nc1cccc(NC(=O)c2ccccc2)c1	0	0	0	0	0	0	-	-
COCCn1nnnc1CN(Cc1cc2cc(OC)c(OC)cc2[nH]c1=O)C1CCCC1	0	0	0	0	39	0	73	70
COc1ccc(-c2ccc(C(=O)NCCN(C)C)c3occc23)c(C)c1	-	0	-	-	33	0	33	25
Cc1cc2c([nH]c3ccccc32)c(C)n1	0	0	0	0	96	0	0	0
C(COC1CC2CC1C1C2CC2OC21)OC1CC2CC1C1C2CC2OC21 (stereo unspecified)	-	0	-	-	0	0	-	-
CN1CC=C2C(C#N)=C(N)C(C#N)(C#N)C(Cc3ccccc3)C2C1 (stereo unspecified)	0	0	0	0	32	0	164	151
Fc1cccc2sc(Nc3nc4cc5c(cc4s3)OCCO5)nc12	0	0	0	0	39	0	0	0
O=C(C1CCCN(S(=O)(=O)c2cc(Cl)ccc2Cl)C1)N1CCOCC1 (stereo unspecified)	0	0	0	0	0	0	-	-
CCc1cc(=O)oc2cc(C)cc(OCC(=O)NCCCn3ccnc3)c12	0	0	0	0	60.8	0	+	+
Cc1cc(C)n2cc(COc3ccccc3)nc2n1	0	0	0	0	71	0	83	61
O=C(COC(=O)/C=C/c1ccc(Cl)cc1)NC1CCCCCC1	0	0	0	-	0	0	-	-
COc1cc2[nH]c3c(=O)n(CCN4CCOCC4)cnc3c2cc1OC	0	0	0	0	60	0	+	+
Cc1cc(-c2ccc(C(C)C)c(S(=O)(=O)Nc3ccccn3)c2)on1	0	0	0	0	0	0	-	-
CSc1nc(NCC(C)C)c2c3c(sc2n1)CN(C)CC3	0	0	0	0	48.8	0	58.7	57.1
COCCCn1c2nc3ccccc3nc2c2c(=O)n(CC3CCCO3)cnc21 (stereo unspecified)	0	0	0	0	79	0	0	0
SMILES	UGM FP inh	BH1578 lux ind	Rv3671c inh	RecA intein inh	Mtb FBA inh	GDH-TPI counter-1	Mtb FBA confirm	GDH-TPI counter-2
COc1ccc(N2CCN(CCC(N)=O)CC2)cc1	0	0	0	0	31	0	78	53
CC1CN(C(=O)CCC(=O)NCc2ccccc2)c2ccccc2S1 (stereo unspecified)	0	0	0	0	0	0	-	-
COc1cccc(/C=N/NC(=O)c2nnn(-c3nonc3N)c2C(C)C)c1	0	0	0	0	0	0	-	-
COC(=O)c1sccc1NC(=O)CC1C(=O)NCCN1C(=O)Nc1ccc(C(F)(F)F)cc1 (stereo unspecified)	0	0	0	0	0	0	-	-
O=c1[nH]c(-c2ccc(O)cc2)nc2scc(-c3cccs3)c12	0	0	0	0	35	0	-	+
Cc1nn(CC(=O)O)c(C)c1N	0	0	0	0	0	0	-	-
Cc1ccc2nc(NCCNC(=O)c3ccccc3)c(C#N)cc2c1	0	0	0	0	48	0	189	144
Cc1cccc(NC(=O)CN2C(=O)N/C(=C/c3ccc(C)o3)C2=O)c1	0	0	0	0	0	0	-	-
COc1ccc(C2Nc3ccccc3C(=O)N2NS(C)(=O)=O)cc1 (stereo unspecified)	0	0	0	0	27	0	105	108
O=C(O)c1ccccc1Nc1ccnc(Cl)n1	0	0	0	0	28	0	+	144
C=CC(=O)N1C/C(=C/c2ccc(Cl)cc2)C(=O)/C(=C\c2ccc(Cl)cc2)C1	-	0	-	-	0	0	-	-
COc1ccc(CCN2CC(C(=O)NCCc3cn[nH]c3)CCC2=O)cc1 (stereo unspecified)	0	0	0	0	0	0	-	-
Cn1cccc2[nH]c(=O)nc1-2	0	0	0	0	37	0	78	54
O=C(Nc1ccc2nn(-c3ccccc3)nc2c1)c1ccc(Br)o1	0	0	0	0	0	0	-	-
CCCCN(CCCC)CCn1cnc2c([nH]c3ccc(OC)cc32)c1=O	0	0	0	0	0	0	-	-
COc1ccc(NC(=O)C2(C)Cc3c(-c4ccc5c(c4)OCO5)ccnc3O2)cn1 (stereo unspecified)	-	0	-	-	42	0	169	124
O=C1C2C3CCC(C3)C2C(=O)N1c1ccc2ccccc2c1 (stereo unspecified)	0	0	0	0	0	0	-	-
CCc1ccc(-c2cc(C)no2)cc1S(=O)(=O)Nc1ccc(C)cn1	0	0	0	0	30.6	0	0	0
CC1(C(=O)NCCc2ccccc2)Cc2c(-c3ccccc3)ccnc2O1 (stereo unspecified)	-	0	-	-	0	0	-	-
CCCNC(=O)C1(C)CCCN(C(=O)c2ccccc2OC(F)(F)F)C1 (stereo unspecified)	-	0	-	-	0	0	-	-
Cc1cccc(NC(=S)Nc2cccc(C)n2)n1	0	0	0	0	91	0	0	0
N/C(=N\N=C\c1ccco1)SC1CC(=O)N(c2ccccc2)C1=O (stereo unspecified)	0	0	0	0	0	0	-	-
